Screens from PubChem BioAssay.
DT40 TDP1 CPT: qHTS for Inhibitors of human tyrosyl-DNA phosphodiesterase 1 (TDP1): qHTS in cells in presence of CPT; AID 686979, 2013; Potency, µM (titrated, usually from 46.2 µM), for the others: at the highest dose activity change, negative = growth inhibition, actives largely listed as inhibitors; chicken DT40 Tdp1-/-;hTDP1 cells + 20 nM CPT, ATP luminescence, 48 h; 420,000 compounds, 12% hits; note: nearly all actives have a fitted effect of over 55% in size
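Chicken DT40 Tdp1-/- cells stably complemented with human TDP1 were seeded at 400 cells/well in medium containing 20 nM camptothecin, exposed to pin-transferred compounds, and grown at 37 °C for at least 48 hr. Viability was read as ATP luminescence.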
DT40 TDP1 no CPT: qHTS for Inhibitors of human tyrosyl-DNA phosphodiesterase 1 (TDP1): qHTS in cells in absence of CPT. DT40 Tdp1-/- hTDP1 cells, no CPT, ATP luminescence, 48 h. Potency, µM (top dose mostly 46.2 µM), for inactives: at the highest dose activity change, negative = growth inhibition, actives largely listed as inhibitors. 420,000 compounds, 15% hits; note: nearly all actives have a fitted effect of over 55% in size
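No-CPT arm: Tdp1-/-;hTDP1 DT40 cells (400/well) plus compounds, incubated ≥48 hr at 37 °C. Readout CellTiter-Glo luminescence.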
ELG1 DNA repair: qHTS screen for small molecules that inhibit ELG1-dependent DNA repair in human embryonic kidney (HEK293T) cells expressing luciferase-tagged ELG1. HEK293T ELG1-luciferase reporter, luminescence, 16 h; DNA damage induced by 5-fluorouridine. Potency, µM (doses to about 46.1 µM), inactives show at the highest dose activity change, negative = inhibition, actives largely listed as inhibitors. 330,000 compounds, 2.3% hits; note: nearly all actives have a fitted effect of over 55% in size
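5-Fluorouridine DNA damage + compound/DMSO, 2,000 cells/well, 16 h, 37 °C/5% CO2. ONE-Glo, 30 min RT, luminescence. Readout = decrease in reporter signal.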
VP16 counter: VP16 counterscreen qHTS for inhibitors of ROR gamma transcriptional activity. AID 2546, 2010. Potency, µM (top dose mostly 53.6 µM), for inactives: top-dose activity, negative = inhibition, usual class: inhibitors. 310,000 compounds, 3.5% hits. Drosophila S2 Gal4-VP16 UAS-luciferase, luminescence, 20 h;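 note: Gal4-VP16 expression switched on by copper sulfate through the metallothionein promoter; nearly all actives have a fitted effect of over 50% in size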
RORgamma inh: qHTS for inhibitors of ROR gamma transcriptional activity. Drosophila S2 Gal4-RORgamma UAS-luciferase reporter, 20 h. Potency, µM (doses to about 53.6 µM), for inactives: at the highest dose activity change, negative = inhibition, usual class: inhibitors. 310,000 compounds, 5.4% hits. AID 2551, 2010; note: nearly all actives have a fitted effect of over 60% in size
Target sequence (P51450 whole entry, looked up, the tested form may be a part): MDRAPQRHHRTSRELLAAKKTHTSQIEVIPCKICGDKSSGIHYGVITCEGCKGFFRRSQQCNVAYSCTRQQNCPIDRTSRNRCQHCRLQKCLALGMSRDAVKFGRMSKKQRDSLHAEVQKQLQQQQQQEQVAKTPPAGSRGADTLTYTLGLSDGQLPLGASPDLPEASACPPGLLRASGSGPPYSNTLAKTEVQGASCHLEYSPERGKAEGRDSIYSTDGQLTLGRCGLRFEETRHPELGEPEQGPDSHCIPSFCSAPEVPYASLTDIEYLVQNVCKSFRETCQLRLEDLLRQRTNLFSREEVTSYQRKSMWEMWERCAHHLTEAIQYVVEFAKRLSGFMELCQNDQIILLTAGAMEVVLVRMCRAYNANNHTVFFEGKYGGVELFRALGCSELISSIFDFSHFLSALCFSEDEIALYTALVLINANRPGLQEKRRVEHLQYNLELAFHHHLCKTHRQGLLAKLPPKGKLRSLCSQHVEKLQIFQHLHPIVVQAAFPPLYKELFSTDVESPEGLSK
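A Gal4/UAS one-hybrid system in insect cells: metallothionein-promoter Gal4–ROR gamma fusion plus Photinus luciferase reporter. Copper sulfate 700 uM final, 20 hr ambient incubation, luminescent detection after 10 min with reagent.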
ALOX12 inh: Primary qHTS assay for inhibitors of human arachidonate 12S-lipoxygenase (ALOX12): Round 2 | Potency, µM (top dose mostly 108 µM), for inactives: at the top dose activity change, negative = inhibition, most hits filed as inhibitors | Polyunsaturated fatty acid lipoxygenase ALOX12 (Homo sapiens), P18054 | purified 12hLO, xylenol orange hydroperoxide absorbance | 580,000 compounds, 1.1% hits | AID 1671190, 2021
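Purified human 12hLO (150 nM final) in 25 mM Hepes, 0.01% Triton X-100, pH 7.0 was preincubated 15 min at room temperature with compound. Then 40 uM arachidonic acid was added, 30 min. Hydroperoxide was read by Fe-XO absorbance ratio 573/405 nm.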
* hit, by the source's call; u = inconclusive; x = no result given; [ ] = remark or other dose. Compounds with a hit are over-represented: about 15% of the library has one in this group of screens. Calls come from the whole dose curve; as a rule, active = well fitted curve in the direction sought with a large enough effect; inconclusive = small, poorly fitted or top-dose-only effect, or another doubt; inactive = no such curve, though single readings can be large; an effect the other way counts as inactive or inconclusive. % is set by controls: 0 for no effect and ±100 for the full control effect; potency is the fitted concentration of half-maximal effect.

SMILES	DT40 TDP1 CPT	DT40 TDP1 no CPT	ELG1 DNA repair	VP16 counter	RORgamma inh	ALOX12 inh
COc1ccc(CCNC(=O)Cc2ccccc2)cc1OC	1%	9%	10%	-10%	16%[1.91 µM]	u
Oc1ccc(-c2cn3ccccc3n2)cc1	-16%	u	u	u	-36%	-1%
Cc1cccc(N(CC(=O)N/N=C/c2cc([N+](=O)[O-])ccc2Cl)S(C)(=O)=O)c1C	u	21µM*	13%	2%	u	x
CNC(=O)CC1C(=O)N(c2ccc(OC)cc2)C(=S)N1NC(=O)c1cccc(F)c1 (stereo not drawn)	1%	-1%	13%	u	7.1µM*	180%
O=c1[nH][nH]c(-c2ccccc2O)c1C(C[N+](=O)[O-])c1ccc(Br)cc1 (stereo not drawn)	3.3µM*	2.6µM*	u	u	u	u
CCCCN(C)Cc1cc(=O)oc2ccc3ccccc3c12	-10%	-23%	u	-5%	-30%	u
CC(C)c1ccc(NC(=S)NCc2ccc3c(c2)OCO3)cc1	-28%	u	4%	u	13µM*	u
Cc1ccc(S(=O)(=O)N(C)c2ccc(C(=O)Nc3cccc(C)n3)cc2)cc1	u	u	-20%	-22%	u	-12%
COCC(=O)NC1CCC12CCN(C(=O)Cc1c[nH]c3ccccc13)CC2 (stereo not drawn)	x	x	x	x	x	51%
CCc1nnc(NC(=O)c2nc(Cl)ccc2Cl)s1	-4%	3%	16%	13%	u	461%
COc1ccccc1NC(=S)N(CCN1CCOCC1)Cc1ccccc1F	-1%	u	3%	-22%	-21%	9%
NC(=O)CSc1cc(C(=O)NC2CC2)c2ccccc2n1	x	x	x	x	x	23%
O=C(NNC(=O)c1cc2cc(Br)ccc2oc1=O)c1ccc(O)cc1O	5.2µM*	9.2µM*	u	u	10µM*	-2%
CC[C@@H](NCCCn1cnc2c(SC)ncnc21)c1ccccc1	16µM*	u	x	x	x	-8%
Cc1ccc2cc(C3C(C#N)=C(N)Oc4c3ccc3cccnc43)c(=O)[nH]c2c1 (stereo not drawn)	u	u	-5%	-16%	-35%	25µM*
Cc1ccc([N+](=O)[O-])cc1-c1ccc(/C=C(\C#N)c2[nH]nc(N)c2C#N)o1	u	13µM*	u	u	u	-8%
CCOc1ccc(CCNC(=O)c2nn(C)c3c2CS(=O)(=O)c2ccccc2-3)cc1OCC	23µM*	u	18µM*	-15%	-1%	4%
Cc1ccc(N(C(=O)c2nsc(Cl)c2Cl)C(C(=O)NC2CCCC2)c2ccc(O)cc2)cc1C (stereo not drawn)	u	u	-14%	u	u	-13%
CSc1ccccc1NC(=O)Nc1cccc(Cl)c1	16µM*	u	-29%	0%	0%	u
COc1ccccc1NC(=O)/C=C/c1ccc2ccccc2n1	x	x	x	x	x	-4%
COc1cccc2cc(-c3ccccc3)oc12	-14%	-6%	x	x	x	53%
CCN(CC(=O)Nc1ccc(NC(C)=O)cc1)Cc1coc(-c2ccccc2)n1	x	x	x	x	x	53%
CCCc1ccc(C(NC(=O)c2nn(C)c(=O)c3ccccc23)c2cccs2)cc1 (stereo not drawn)	x	x	x	x	x	1%
C=CCOC(=O)C1=C[C@H](c2coc3ccccc3c2=O)C[C@H](OCc2ccc(CO)cc2)O1	u	u	8.2µM*	u	-23%	0%
CCCc1c(C(=O)N/N=C(\C)c2cc(C)sc2C)nnn1-c1nonc1N	u	18µM*	x	x	x	23%
Cc1ccc(Cn2c(SCC(C)C)nc3c2c(=O)n(C)c(=O)n3C)cc1	26µM*	26µM*	u	x	0%[0.365 µM]	-12%
